± gives the standard deviation of the averaged measurements. Over roughly 33,000 sequences, “E-score (rank enrichment, -0.5 to 0.5)” has its median near -0.0043; the highest 2% begin near 0.24. Many of the other results were omitted from the sample, so the highest values are more common in it than they were.
Tested on: 2Sp-muMax20 (muMax20 with two 2,6-bis(methyl)pyridine Cys staples)
Assay: PBM 8-mer E-score (E-score (rank enrichment, -0.5 to 0.5)); higher = stronger preferential binding
Procedure: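 Protein binding microarray (universal PBM chip covering all 10-mers in fixed probe flanks) with chemically synthesized human Max(13-93) bHLH-LZ analogs (not full-length Max) bearing noncanonical residues (hArg, Tha, Aib, Nle at 65) and aromatic Cys staples. Read-out per 8-mer (and its reverse complement): E-score (rank-based enrichment, -0.5 to 0.5) and Z-score of median probe intensity.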

Going from CTCAGGTC to GCGAGGGA, the “PBM 8-mer E-score” value rises from -0.298 ± 0.018 to 0.0348 ± 0.068.

Compared with ATATAATG, GTATAAGA is lower in “PBM 8-mer E-score” value: 0.235 ± 0.0039 for the first, 0.171 ± 0.024 for the second.

First: ATATAATA
Second: CTATAATA
The “PBM 8-mer E-score” value of the first is higher: 0.244 ± 0.015 for the first, 0.0904 ± 0.023 for the second.

First: GAATAATA
Second: GTATAATA
The “PBM 8-mer E-score” value of the first is lower: 0.0134 ± 0.025 for the first, 0.26 ± 0.018 for the second.

First: GCGACCCA
Second: TAACTAGA
The “PBM 8-mer E-score” value of the first is lower: -0.125 ± 0.0022 for the first, 0.216 ± 0.032 for the second.

TAAATTGA and GCTATACA are within error of each other in “PBM 8-mer E-score” value: 0.123 ± 0.068 for the first, 0.148 ± 0.0048 for the second.

Going from ACTACACA to TATATACA, the “PBM 8-mer E-score” value falls from 0.317 ± 0.02 to 0.11 ± 0.072.

Going from AATATACA to CCTACACG, the “PBM 8-mer E-score” value falls from 0.272 ± 0.012 to -0.0918 ± 0.0064.

First: ACTATACA
Second: AATATACT
The “PBM 8-mer E-score” value of the first is higher: 0.236 ± 0.052 for the first, 0.0855 ± 0.0041 for the second.

TCTATACA and ACTACACG are within error of each other in “PBM 8-mer E-score” value: 0.111 ± 0.0021 for the first, 0.134 ± 0.1 for the second.

First: GAGGGCAA
Second: AATTGTGT
The “PBM 8-mer E-score” value of the first is lower: 0.00807 ± 0.048 for the first, 0.124 ± 0.015 for the second.

Compared with ATGGCGTC, AATCTCAC is higher in “PBM 8-mer E-score” value: -0.112 ± 0.017 for the first, -0.00554 ± 0.028 for the second.

Compared with GCACAACC, CCACAACA is higher in “PBM 8-mer E-score” value: -0.26 ± 0.11 for the first, -0.0195 ± 0.008 for the second.

GCACAACA and TATCGATA are within error of each other in “PBM 8-mer E-score” value: 0.245 ± 0.044 for the first, 0.28 ± 0.0074 for the second.

GATCGATA and AATCGATA are within error of each other in “PBM 8-mer E-score” value: 0.0711 ± 0.063 for the first, 0.122 ± 0.028 for the second.

CGTAGTTC and ATGGTGCG are within error of each other in “PBM 8-mer E-score” value: -0.126 ± 0.036 for the first, -0.0695 ± 0.038 for the second.

First: CATGGGCC
Second: ATGGTAAT
The “PBM 8-mer E-score” value of the first is lower: -0.227 ± 0.033 for the first, 0.0649 ± 0.056 for the second.

Compared with CCCGTAGA, CGCGGGGA is higher in “PBM 8-mer E-score” value: -0.219 ± 0.0027 for the first, 0.00762 ± 0.0032 for the second.

First: GGCGGGAA
Second: GGCGGGGA
The “PBM 8-mer E-score” value of the first is lower: 0.0758 ± 0.012 for the first, 0.327 ± 0.0043 for the second.

First: GGGCGGGA
Second: CGGCGGGA
The “PBM 8-mer E-score” value of the first is higher: 0.302 ± 0.009 for the first, -0.183 ± 0.048 for the second.

Going from AGGCGGGA to CGGGATAG, the “PBM 8-mer E-score” value falls from 0.0612 ± 0.085 to -0.0726 ± 0.029.

First: GATAATAA
Second: GATAATCA
The “PBM 8-mer E-score” value of the first is lower: 0.161 ± 0.11 for the first, 0.291 ± 0.0043 for the second.

Going from CATAATCA to GATAATCC, the “PBM 8-mer E-score” value falls from 0.122 ± 0.058 to -0.0127 ± 0.051.

Going from AATAATCA to TATAATCA, the “PBM 8-mer E-score” value rises from 0.0327 ± 0.025 to 0.248 ± 0.026.

CTCCTGCA and ACCAGCGA are within error of each other in “PBM 8-mer E-score” value: -0.0859 ± 0.085 for the first, -0.0875 ± 0.13 for the second.

Going from AGTGCCCG to CGGGCCCG, the “PBM 8-mer E-score” value rises from -0.183 ± 0.011 to -0.0343 ± 0.1.

Compared with ACCTTCAG, AAACGGCT is lower in “PBM 8-mer E-score” value: 0.0376 ± 0.011 for the first, -0.108 ± 0.055 for the second.

Going from GAAACGGC to AAAACGGC, the “PBM 8-mer E-score” value rises from -0.0635 ± 0.06 to 0.295 ± 0.024.

Compared with AAACGGCC, CAACGGCC is lower in “PBM 8-mer E-score” value: 0.2844 ± 0.0015 for the first, -0.302 ± 0.033 for the second.

First: CAAACGGC
Second: GTATCTCA
The “PBM 8-mer E-score” value of the first is lower: -0.18938 ± 4.9e-05 for the first, 0.17 ± 0.075 for the second.

CAACCTCC and GAAGTGTA are within error of each other in “PBM 8-mer E-score” value: -0.00017 ± 0.065 for the first, -0.0146 ± 0.06 for the second.

First: ATGGCTGG
Second: TATGTCAA
The “PBM 8-mer E-score” value of the first is lower: -0.00368 ± 0.018 for the first, 0.224 ± 0.067 for the second.

Going from AGTGGTAA to AGTATATA, the “PBM 8-mer E-score” value rises from 0.0408 ± 0.025 to 0.273 ± 0.03.

CCTATATC and AGTATATG are within error of each other in “PBM 8-mer E-score” value: -0.0131 ± 0.064 for the first, 0.125 ± 0.12 for the second.

CGTATCTA and ACTATCTC are within error of each other in “PBM 8-mer E-score” value: 0.000215 ± 0.053 for the first, -0.108 ± 0.18 for the second.

AGTATCTA and ATTATATC are within error of each other in “PBM 8-mer E-score” value: 0.3 ± 0.034 for the first, 0.243 ± 0.051 for the second.

Compared with ATTATATA, AGTATATC is lower in “PBM 8-mer E-score” value: 0.199 ± 0.014 for the first, -0.0248 ± 0.067 for the second.

Compared with ATTATATG, GGTATCTA is lower in “PBM 8-mer E-score” value: 0.198 ± 0.017 for the first, -0.00749 ± 0.008 for the second.

Compared with ACTATATC, CGCGCTGA is lower in “PBM 8-mer E-score” value: 0.302 ± 0.055 for the first, 0.00249 ± 0.09 for the second.

CATGCAGG and CCTAGTTA are within error of each other in “PBM 8-mer E-score” value: 0.0699 ± 0.036 for the first, 0.0579 ± 0.045 for the second.

CGTGGGTC and CCCAAACC are within error of each other in “PBM 8-mer E-score” value: 0.00478 ± 0.056 for the first, 0.0283 ± 0.012 for the second.

AGTGCAAA and GTGTGGCA are within error of each other in “PBM 8-mer E-score” value: -0.0314 ± 0.044 for the first, 0.0191 ± 0.059 for the second.

Compared with GAAGCCGA, CGATCCTC is higher in “PBM 8-mer E-score” value: -0.13 ± 0.0099 for the first, -0.0245 ± 0.032 for the second.

In the case of GCGCAAAC, the “PBM 8-mer E-score” value is reported as 0.11 ± 0.026.
